Growth inhibition data for 21 molecules are collected here from PubChem BioAssay (NCI).

Where “and” joins values, the source holds several entries; their conditions need not be identical. Equal entries are not always repeated. Compounds without any hit were thinned out: in the full panel of roughly 79,000, 15% have a hit. A structure can be active in one record and inactive in another. Calls of active or inactive are those of the source. No stated cut-off is given here; in the data, active means growth inhibition above about 70%; inactive means the rest.

A short description of assay [1]: NCI Yeast Anticancer Drug Screen. Data for the rad50 strain (AID 155).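 Further: 0% = growth of vehicle-only cultures of the same strain.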 As to conditions: S. cerevisiae rad50 strain growth inhibition; at 50.0 µM; stronger effect = higher value. Summed up:
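A DNA repair-deficient yeast mutant serves as the test organism; compound-induced growth inhibition is calculated against vehicle-treated cells.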

The nature of assay [2]: NCI Yeast Anticancer Drug Screen. Data for the mec2-1 strain (AID 157). As to conditions: S. cerevisiae mec2-1 strain, at 50.0 µM, stronger effect = higher value. Summed up:
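Growth inhibition is read against vehicle-treated controls after compound exposure of the mec2-1 yeast strain, which is defective in DNA damage repair or cell cycle control.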

Assay [3] is described as follows: NCI Yeast Anticancer Drug Screen. Data for the sgs1 mgt1 strain (AID 161).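 Further: 0% = growth of cultures given vehicle only.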 As to conditions: S. cerevisiae sgs1 mgt1 strain, at 50.0 µM, stronger effect = higher value. Summed up:
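Compounds are added to genetically altered yeast, and growth is compared with cultures given vehicle alone to give percent inhibition.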

Assay [4] is described as follows: NCI Yeast Anticancer Drug Screen. Data for the cln2 rad14 strain (AID 165).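 Further: 0% = growth equal to vehicle treated cultures.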 As to conditions: S. cerevisiae cln2 rad14 strain, at 50.0 µM, stronger effect = higher value. Summed up: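 Growth inhibition, relative to vehicle-treated controls, is the read-out. The test organism is a yeast strain with defined genetic alterations, cln2 rad14.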
Assay [5] in a line: NCI Yeast Anticancer Drug Screen. Data for the bub3 strain (AID 167). To be noted: S. cerevisiae bub3 mutant strain, at 50.0 µM, stronger effect = higher value. Summed up: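 Inhibition values come from growth of compound-treated mutant yeast normalised to vehicle-treated controls.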
Assay [6] in a line: NCI Yeast Anticancer Drug Screen. Data for the mlh1 rad18 strain (AID 175). As to conditions: S. cerevisiae mlh1 rad18 strain growth inhibition; at 50.0 µM; stronger effect = higher value. Summed up:
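Cells of a genetically altered yeast strain, deficient in DNA damage repair, were treated with compound. Their growth was then compared with that of vehicle-treated cultures to give inhibition.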

In the case of `CC(C)C1CCC(NC(=O)Nc2ccccc2)CC1` (stereo unspecified), the growth inhibition was 79.5% (active) and 20.6% (inactive) in assay [1]; 48.5% (inactive) and 20.3% (inactive) in assay [2]; 70.5% (active) and 43.2% (inactive) in assay [3]; 46.2% (inactive) and -3.5% (inactive) in assay [4]; 66.7% (inactive) and 23.6% (inactive) in assay [5]; 81.1% (active) and 44.8% (inactive) in assay [6].
Take `Nc1ccc2ccc(O)cc2c1`: the growth inhibition in assay [1] was 24.8% (inactive) and 29.8% (inactive); in assay [2], -0.5% (inactive) and 8.5% (inactive); in assay [3], 24.9% (inactive) and 16.8% (inactive); in assay [4] it was 21.8% (inactive) and -22.2% (inactive); in assay [5], 13.6% (inactive) and 25.8% (inactive); in assay [6], 19% (inactive) and 24.6% (inactive).
`CCN(CC)CCCNC`: the growth inhibition in assay [1] was 6.2% (inactive) and 26.6% (inactive); in assay [2] it was -4.75% (inactive) and 7.75% (inactive); in assay [3] it was 3.2% (inactive) and 3.7% (inactive); in assay [4] it was 2.25% (inactive) and -25.1% (inactive); in assay [5], -9.6% (inactive) and -4.5% (inactive); in assay [6], 7.3% (inactive) and 25.2% (inactive).
For the molecule `CCCCCC(Br)C(Br)CC(Br)C(Br)CCCCCCCC(=O)c1ccc2ccccc2c1O` (stereo unspecified), the growth inhibition in assay [1] was 2.8% (inactive) and 22.1% (inactive); in assay [2] it was -2.05% (inactive) and 0.5% (inactive); in assay [3] it was 10.4% (inactive) and 2.9% (inactive); in assay [4] it was 8.05% (inactive) and -2.25% (inactive); in assay [5], -18.3% (inactive) and 5.9% (inactive); in assay [6], -3.1% (inactive) and 7.15% (inactive).
Take `CCCCNC(=S)S`: the growth inhibition is -1.1% (inactive) and -33.5% (inactive) in assay [1]; -19.8% (inactive) and -30.9% (inactive) in assay [2]; 0.65% (inactive) and -20.4% (inactive) in assay [3]; -7.65% (inactive) and -14.2% (inactive) in assay [4]; 11% (inactive) and -23.7% (inactive) in assay [5]; -6.9% (inactive) and -22.5% (inactive) in assay [6].
Take `O=C(O)C1(O)C[C@@H](O)C(O)[C@H](O)C1` (stereo partly specified): the growth inhibition is 4.9% (inactive) and -19.3% (inactive) in assay [1]; 0.15% (inactive) and -14.2% (inactive) in assay [2]; -3.65% (inactive) and -30.1% (inactive) in assay [3]; 21.2% (inactive) and 23.8% (inactive) in assay [4]; -4.65% (inactive) and -2.35% (inactive) in assay [5]; 3.6% (inactive) and -2.65% (inactive) in assay [6].
Consider `OC1CCN2Cc3ccccc3N=C12` (stereo unspecified), for which the growth inhibition in assay [1] is 3.1% (inactive) and 22.2% (inactive); in assay [2], -0.3% (inactive) and 21.7% (inactive); in assay [3] it was 17.4% (inactive) and -5.9% (inactive); in assay [4], 4.5% (inactive) and 15.8% (inactive); in assay [5], -3.05% (inactive) and 13.4% (inactive); in assay [6] it was -2% (inactive) and -16.8% (inactive).
As for `CC1C(=O)c2cc3c(cc2CCN(C)Cc2c1ccc1c2OCO1)OCO3` (stereo unspecified), the growth inhibition is 13.9% (inactive) and 3.4% (inactive) in assay [1]; -16.4% (inactive) and 5.75% (inactive) in assay [2]; -10.2% (inactive) and 7.3% (inactive) in assay [3]; -3.65% (inactive) and -3.7% (inactive) in assay [4]; -29.9% (inactive) and -12.9% (inactive) in assay [5]; -31.8% (inactive) and 14.6% (inactive) in assay [6].
For `CCOC(=O)c1ccc(N=[N+]([O-])c2ccc(C(=O)OCC)cc2)cc1`, the growth inhibition was -10.8% (inactive) and -4.1% (inactive) in assay [1]; -4.95% (inactive) and -4.3% (inactive) in assay [2]; 2.8% (inactive) and -7.65% (inactive) in assay [3]; -6% (inactive) and -3.25% (inactive) in assay [4]; -40.5% (inactive) and -19.9% (inactive) in assay [5]; -13.4% (inactive) and 19.8% (inactive) in assay [6].
`CC(=O)Nc1ccc(C=O)cc1`: the growth inhibition in assay [1] was 13.1% (inactive) and 25.1% (inactive); in assay [2], 3.5% (inactive) and 19.1% (inactive); in assay [3], 14.8% (inactive) and 24.1% (inactive); in assay [4], -18.1% (inactive) and 8.75% (inactive); in assay [5] it was -4.15% (inactive) and -9.2% (inactive); in assay [6] it was 4.9% (inactive) and 28% (inactive).
Consider `O=C(CC(=O)c1ccc(Cl)cc1)Cc1ccc2ccccc2n1`, for which the growth inhibition in assay [1] is 8.9% (inactive) and 43.4% (inactive); in assay [2], 29.4% (inactive) and 38.6% (inactive); in assay [3], 37.2% (inactive) and 33.5% (inactive); in assay [4], 45% (inactive) and 39.2% (inactive); in assay [5], 52.3% (inactive) and 51% (inactive); in assay [6] it was 45.3% (inactive) and 10.2% (inactive).
Consider `CSCCC(NC(=O)COc1ccc(Cl)cc1Cl)C(=O)O` (stereo unspecified), for which the growth inhibition in assay [1] is -21.3% (inactive) and 16.8% (inactive); in assay [2], -35.6% (inactive) and 60% (inactive); in assay [3], -44.5% (inactive) and 34.2% (inactive); in assay [4], 6.2% (inactive) and 7.2% (inactive); in assay [5], -23.4% (inactive) and 30.6% (inactive); in assay [6] it was -33.3% (inactive) and 52.7% (inactive).
Consider `COC(=O)/C(Cc1cccc(OC(C)=O)c1C(=O)OC)=N/O`, for which the growth inhibition in assay [1] was -8.8% (inactive) and 2.95% (inactive); in assay [2] it was 16.2% (inactive) and 12.4% (inactive); in assay [3], 9.25% (inactive) and -3.7% (inactive); in assay [4], -10.5% (inactive) and -99.8% (inactive); in assay [5], -8.75% (inactive) and 12.7% (inactive); in assay [6], -13.2% (inactive) and 3.55% (inactive).
For the molecule `Cc1ccc(C(O)c2nnc(C(O)c3ccc(C)cc3)nn2)cc1` (stereo unspecified), the growth inhibition in assay [1] was 11.2% (inactive) and 33.9% (inactive); in assay [2], 11.6% (inactive) and 29% (inactive); in assay [3] it was -3.55% (inactive) and 71% (active); in assay [4], 9.45% (inactive) and 16.4% (inactive); in assay [5], 18.9% (inactive) and 21.2% (inactive); in assay [6], 18.8% (inactive) and 40.5% (inactive).
As for `CC(=O)OCC1OC(CCC#N)C(OC(C)=O)C(OC(C)=O)C1OC(C)=O` (stereo unspecified), the growth inhibition is 10.7% (inactive) and 1.7% (inactive) in assay [1]; 15.5% (inactive) and 14.2% (inactive) in assay [2]; 17.4% (inactive) and 2.35% (inactive) in assay [3]; -12% (inactive) and -1.35% (inactive) in assay [4]; 9.3% (inactive) and -4.05% (inactive) in assay [5]; 13.6% (inactive) and 11.3% (inactive) in assay [6].
In the case of `COCc1cc(C)c(C#N)c(=O)[nH]1`, the growth inhibition was -2.35% (inactive) and 9.35% (inactive) in assay [1]; 1.5% (inactive) and 5.35% (inactive) in assay [2]; -5% (inactive) and -8.7% (inactive) in assay [3]; 17.9% (inactive) and -3.65% (inactive) in assay [4]; 13.3% (inactive) and -7.55% (inactive) in assay [5]; -3.9% (inactive) and 0.85% (inactive) in assay [6].
Regarding `CCOC(=O)C(N)CS` (stereo unspecified), the growth inhibition was -1.35% (inactive) and -31.1% (inactive) in assay [1]; -22.8% (inactive) and -66.1% (inactive) in assay [2]; -2.5% (inactive) and -6.05% (inactive) in assay [3]; -26.9% (inactive) and 7.05% (inactive) in assay [4]; -28.3% (inactive) and -30.7% (inactive) in assay [5]; 4.95% (inactive) and -27.9% (inactive) in assay [6].
Consider `CCCOC(=O)c1ccc(OCC)cc1`, for which the growth inhibition is 22.4% (inactive) and -20.6% (inactive) in assay [1]; 8.2% (inactive) and -9.8% (inactive) in assay [2]; 12.6% (inactive) and 3.1% (inactive) in assay [3]; -8% (inactive) and -42.6% (inactive) in assay [4]; -11.2% (inactive) and -16.6% (inactive) in assay [5]; 15.2% (inactive) and -23.6% (inactive) in assay [6].
On to `CC12CCC(C(=O)OC1=O)C2(C)C` (stereo unspecified), for which the growth inhibition in assay [1] is 3.8% (inactive) and -0.45% (inactive); in assay [2], -8.2% (inactive) and 4.05% (inactive); in assay [3], -46.8% (inactive) and -13.5% (inactive); in assay [4], 28.1% (inactive) and -51% (inactive); in assay [5], -29.8% (inactive) and 0.35% (inactive); in assay [6], -55% (inactive) and -0.75% (inactive).
Consider `O=C1CCSSCCC(=O)NCCN1`, for which the growth inhibition is 7.95% (inactive) and -6.4% (inactive) in assay [1]; 8.6% (inactive) and -3.25% (inactive) in assay [2]; -5.75% (inactive) and 5.55% (inactive) in assay [3]; -2.5% (inactive) and 14.3% (inactive) in assay [4]; 6.65% (inactive) and 29% (inactive) in assay [5]; 16.2% (inactive) and 0.4% (inactive) in assay [6].
For the molecule `O=C1Nc2c(cc([N+](=O)[O-])cc2[N+](=O)[O-])C1=O`, the growth inhibition in assay [1] is -8.6% (inactive) and 3.1% (inactive); in assay [2] it was 7.6% (inactive) and -0.75% (inactive); in assay [3] it was -5.1% (inactive) and 2.05% (inactive); in assay [4], -0.05% (inactive) and -12.1% (inactive); in assay [5], -2.4% (inactive) and 3.95% (inactive); in assay [6] it was -1.1% (inactive) and 2.6% (inactive).
